Assay results as given in PubChem BioAssay AID720513 (Broad Institute, 2013).
Hit rate of the full screen: of about 2,100 compounds, about 480 (23%) were called active. Not shown: some 5% with an inconclusive outcome.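 The calls were made as follows: active = fitted curve reaches 40% activation at or below the top valid concentration, in every replicate test; inconclusive = replicate tests disagree on the call; inactive = the rest, including activity in the opposite direction.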 The list is a sample of the results. Entries with a potency or affinity are not part of this list.

Experiment: activators raising PGC1a acetylation in cells, dose response, cell-based, cherry-picked samples, set 6 (AID 720513);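 also: cells made to overexpress flag tagged PGC1a plus GCN5 acetyltransferase by viral infection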
Conditions: U2OS PGC1a acetylation AlphaLISA, overnight, 0 = neutral, -100 = inhibitor control; series mostly up to 19.5 µM; activation (acetylation increase): at the top concentration

Structure (SMILES)	activation (acetylation increase)
Fc1cccc(CN2C[C@@H]3N[C@H](C2)C3c2ccc(/C=C/c3ccccc3)cc2)c1 (some centres undefined)	-94.1% (inactive)
CCOC(=O)c1oc2nc3c(cc2c1N)COC(C)(C)C3	36.1% (inactive)
C[C@H]1CN([C@@H](C)CO)C(=O)c2cc(C#CC(C)(C)O)cnc2O[C@@H]1CN(C)C(=O)C1CCC1	4.88% (inactive)
CC1CCCCN1C(=O)CN(C)S(=O)(=O)c1cccc2nsnc12 (centres undefined)	-12% (inactive)
O=C(Nc1ccc(F)cc1)C1CCCN1S(=O)(=O)c1cccc2nsnc12 (centres undefined)	2.69% (inactive)
O=c1c2c3c(sc2n2cnnc2n1Cc1ccccc1)CN(Cc1ccccc1)CC3	29.5% (inactive)
COC(=O)c1[nH]c2ccc(F)cc2c1NS(=O)(=O)c1ccc(OC)cc1OC	-6.12% (inactive)
O=C(C[C@H]1CC[C@@H](NC(=O)c2ccccc2)[C@H](CO)O1)Nc1ccc(-c2ccccc2)cc1	-60.5% (inactive)
COc1ccc(CCN2C(=O)N(c3ccc(OC)cc3)C(=O)C2CC(=O)Nc2ccccc2)cc1 (centres undefined)	0.037% (inactive)
CC(=O)c1ccc(N2CCN(C(=O)c3ccc4nc[nH]c4c3)CC2)cc1	16.3% (inactive)
Cc1[nH]c2ccccc2c1C(=O)/C=C/c1ccccc1	-28.1% (inactive)
CSc1nsc(SC)c1NC(=O)Nc1ccccc1C	25.9% (inactive)
O=C(CN1C(=O)NC2(CCc3ccccc32)C1=O)c1ccc(Br)cc1 (centres undefined)	31% [at 10 µM] (inactive)
COCc1c(C(=O)Nc2cccc(S(=O)(=O)N3CCCCC3)c2)oc2ccccc12	21.3% (inactive)
CC1CCN(S(=O)(=O)c2ccc(Oc3ccc([N+](=O)[O-])cc3)cc2)CC1	36% (inactive)
CCOc1ccc(NC(=O)c2cccc3c2C(=O)N(CCOC)C3)cc1	1.21% (inactive)
COc1cccc(NC(=O)c2ccccc2-c2ccccc2C(=O)O)c1	11.2% (inactive)
Cc1c(NC(=O)COC(=O)c2ccccc2O)c(=O)n(-c2ccccc2)n1C	15.7% (inactive)
C[C@@H]1CN([C@H](C)CO)C(=O)Cc2cc(NC(=O)Cc3ccccc3)ccc2O[C@@H]1CN(C)S(C)(=O)=O	14.9% (inactive)
C[C@@H]1CN([C@H](C)CO)C(=O)Cc2cc(NC(=O)Nc3ccccc3)ccc2O[C@H]1CN(C)Cc1ccccc1	5.21% [at 21 µM] (inactive)
C[C@H]1CN([C@@H](C)CO)C(=O)Cc2cc(NS(C)(=O)=O)ccc2O[C@@H]1CN(C)Cc1ccc2c(c1)OCO2	1.57% (inactive)
C[C@H]1CN([C@@H](C)CO)C(=O)Cc2cc(NC(=O)Nc3ccccc3)ccc2O[C@@H]1CN(C)Cc1ccccc1	-36.2% (inactive)

Structure (SMILES)	activation (acetylation increase)
C[C@H]1CCCCO[C@H](CN(C)Cc2ccc3c(c2)OCO3)[C@@H](C)CN([C@@H](C)CO)C(=O)c2cc(NC(=O)Nc3ccc(C(F)(F)F)cc3)ccc2O1	-95.8% (inactive)
Cc1ccccc1Cn1cnc2c(nnn2Cc2ccc(F)cc2)c1=O	-4.71% (inactive)
O=C1Nc2c(Br)cc(Br)c3cccc1c23	1.42% (inactive)
C[C@@H]1CN([C@@H](C)CO)C(=O)c2cc(C#CCN(C)C)cnc2O[C@@H]1CN(C)S(=O)(=O)c1cn(C)cn1	15.9% (inactive)
C[C@H]1CN([C@@H](C)CO)C(=O)c2cc(-c3cccc(C(=O)N(C)C)c3)cnc2O[C@@H]1CN(C)S(=O)(=O)c1ccc(F)cc1	-3.94% (inactive)
COc1ccc(-c2cnc3c(c2)C(=O)N([C@H](C)CO)C[C@H](C)[C@H](CN(C)S(=O)(=O)c2cccs2)O3)cc1	4.64% (inactive)
COc1ccc(S(=O)(=O)N(C)C[C@@H]2Oc3ncc(-c4ccccc4)cc3C(=O)N([C@H](C)CO)C[C@@H]2C)cc1	24% [at 21 µM] (inactive)
O=C(C[C@H]1C[C@H]2c3cc(NC(=O)C4CCC4)ccc3O[C@H]2[C@H](CO)O1)NCc1ccc(-c2ccccc2)cc1	14% (inactive)
O=C1c2ccsc2SCCN1Cc1cccc(Cl)c1	-1.83% (inactive)
Cc1cccc(N2C(=O)C(Cl)=C(N3CCOCC3)C2=O)c1	-2.12% (inactive)
O=S(=O)(c1cccs1)N1CCCCN2[C@H](CO)[C@H](c3ccc(/C=C/c4ccccc4)cc3)[C@H]2C1	-41.3% (inactive)
O=C(NC[C@@H]1N[C@@H](CO)[C@H]1c1ccc(C2=CCCCC2)cc1)c1ccc(F)cc1	21.8% (inactive)
C[C@H](CO)N1C[C@H](C)[C@@H](CN(C)Cc2ccccc2F)Oc2ncc(Br)cc2C1=O	9.64% (inactive)
O=S(=O)(Nc1ccccc1N1CCCCC1)c1ccc(F)cc1	29.9% (inactive)
CCCN(CCC)S(=O)(=O)c1ccc(C(=O)Nc2nnc(CSC)o2)cc1	-2.17% (inactive)
Cc1noc(C)c1S(=O)(=O)Nc1ccc2c(c1)C(=O)N([C@@H](C)CO)C[C@@H](C)[C@@H](CN(C)S(=O)(=O)c1ccccc1)O2	15% (inactive)
O=S(=O)(C/C(=C/CO)S(=O)(=O)c1ccccc1)c1ccccc1	-51.6% (inactive)
CCN(C(=O)CN1CCN(c2ccccc2O)CC1)c1c(N)n(Cc2ccccc2)c(=O)[nH]c1=O	1.96% (inactive)
CO[C@H](CN(C)S(=O)(=O)c1ccc(Cl)cc1)[C@H](C)CN([C@H](C)CO)S(=O)(=O)c1cccc(Cl)c1	43.3% [at 18 µM] (inactive)
OCC1OC(Oc2c(Br)cc(Br)cc2Br)C(O)C(O)C1O (centres undefined)	15.7% (inactive)
CCc1ccc(C(=O)CN(C#N)c2nc(C)cc(C)n2)cc1	-61% (inactive)
COc1ccc(Cn2nnnc2CN(Cc2cc3ccc(C)cc3[nH]c2=O)C2CCCC2)cc1	-14.1% (inactive)
